Sampled rows, rich in hits. Any-hit rate of the full collection: about 13%.
Shiga inhibitor: A qHTS for Small Molecule Inhibitors of Shiga Toxin. actives 9.2% (n = 290,000). Vero cells, Shiga toxin protein synthesis inhibition reporter. AID 2315, 2010. inhibition, % at 38.7 µM; in the data active = inhibition mostly above about 28%, no sharp cut-off; inactive = mostly below about 43%
FMDV inh: High Throughput Screening for Foot and Mouth Disease Virus Antivirals. FMDV antiviral cell-based qHTS. Potency, µM (highest dose often 57.9 µM), most hits filed as inhibitors. actives 1.2% (n = 410,000); calls by dose curve; tested in HEK293T cells; note: read-out not given here; nearly all actives have a fitted effect of over 45% in size
CHX counter: Cycloheximide Counterscreen for Small Molecule Inhibitors of Shiga Toxin. cell reporter, cycloheximide protein synthesis inhibition counterscreen. max response, %. actives 12% (n = 300,000); in the data active = max response mostly above about 13%, no sharp cut-off; inactive = mostly below about 14%; note: read at 38.3 µM for the half of the compounds with a filed dose
Marburg entry inh: qHTS for inhibitors of binding or entry into cells for Marburg Virus | AID 540276, 2011 | actives 1.8% (n = 300,000) | Potency, µM (doses to about 37.8 µM), hits mostly inhibitors | Marburg virus pseudotyped entry inhibition, cell reporter; calls by dose curve; tested in HEK293 cells
HCV inh: qHTS Assay for Inhibitors of Hepatitis C Virus (HCV) | Huh7.5.1 HCVcc-Cre infection, luciferase reporter, 44 h | Potency, µM (doses to about 41.8 µM), hits mostly inhibitors | actives 3.4% (n = 340,000) | AID 651820, 2012; active = well fitted inhibition curve with a large enough effect; inconclusive = small, poorly fitted or top-dose-only effect, or another doubt; inactive = no such curve, though single readings can be large or run the other way
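Infectious HCVcc-Cre (~0.5 moi) was added to cells just after compound, with cells seeded 4 h earlier at 1,000 per well. Luciferase activity after 44 h culture reported infection; substrate was incubated 15 min at room temperature before reading.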
Lassa entry inh: qHTS for Inhibitors of binding or entry into cells for Lassa Virus. Lassa virus pseudotype entry inhibition, cell reporter. Potency, µM (doses to about 37.9 µM), hits mostly inhibitors. actives 1.2% (n = 300,000); calls by dose curve; tested in HEK293 cells; note: nearly all actives have a fitted effect of over 50% in size
Each line names hits and unclear results; the compound was inactive in the other large screens.

CCN(CC)c1ccc(NC(=O)Nc2ccccc2C(F)(F)F)cc1	Shiga inhibitor 42, HCV inh inconclusive, Lassa entry inh inconclusive
COc1ccc(S(=O)(=O)Nc2cccc3c2O[C@H](CN(C)C(=O)NC(C)C)[C@@H](C)CN([C@H](C)CO)C3=O)cc1	none (no result: Shiga inhibitor, CHX counter, Marburg entry inh, Lassa entry inh)
O=C1NC(=O)C2(Cc3ccccc3N3CCCC32)C(=O)N1c1ccc(Cl)cc1 (stereo not given)	Marburg entry inh inconclusive
CCOc1ccc(-c2nc(CCl)cs2)cc1	Shiga inhibitor 153, CHX counter 34 (no result: Marburg entry inh, Lassa entry inh)
COc1cc(C)ccc1OCc1cc(C(=O)N2CCN(C3CCCCC3)CC2)no1	Shiga inhibitor 58.4, CHX counter 47.6 (no result: Marburg entry inh, Lassa entry inh)
COCCCn1cnc2oc3nc4ccccc4nc3c2c1=O	Shiga inhibitor 98, CHX counter 37, Marburg entry inh inconclusive
O=C(Nc1nc(-c2ccccc2)cs1)Nc1ccc(F)cc1F	Shiga inhibitor 59, CHX counter 28, HCV inh inconclusive, Lassa entry inh inconclusive
CCOC(=O)c1[nH]c2ccc(C)cc2c1NC(=O)CN1CCCCC1	HCV inh inconclusive
Oc1ccc(-c2nccc(-c3ccc(Cl)cc3Cl)n2)cc1	none
Cc1cc2ncn(S(=O)(=O)N(C)C)c2cc1C	none
O=C(Nc1ccccc1)N(O)c1ccc(Cl)cc1	Shiga inhibitor 98.3, CHX counter 48.7, Marburg entry inh inconclusive
C#CCSc1nnnn1-c1cccc(Cl)c1	Marburg entry inh 3.16µM, HCV inh 25.1µM, Lassa entry inh inconclusive
Cn1c(CCN2CCCCC2)nc2cc(NC(=O)COc3ccc([N+](=O)[O-])cc3)ccc21	none (no result: Marburg entry inh, Lassa entry inh)
Cc1c(C(=O)NC(C)(C)CO)sc2ncnc(NCCN(C)C)c12	none (no result: Shiga inhibitor, CHX counter, Marburg entry inh, HCV inh, Lassa entry inh)
COc1ccc2[nH]cc(/C=C/c3cc[n+](C)cc3)c2c1	HCV inh 7.9µM (no result: Marburg entry inh, Lassa entry inh)
CCOc1ccc(S(=O)(=O)NCC(c2ccc(N(C)C)cc2)N2CCc3ccccc32)cc1 (stereo not given)	none (no result: Shiga inhibitor, CHX counter, Marburg entry inh, HCV inh)
O=C(c1cnccn1)N1CCC[C@@]2(CCN(c3ccccc3)C2)C1	none (no result: Shiga inhibitor, CHX counter, Marburg entry inh, HCV inh, Lassa entry inh)
Cc1ccc(-c2noc(CCC(=O)Nc3cccc(C#N)c3)n2)cc1	Shiga inhibitor 34, CHX counter 34, HCV inh inconclusive
COC(=O)c1ccc(Sc2nnnn2-c2ccccc2)c([N+](=O)[O-])c1	FMDV inh 20µM, Marburg entry inh inconclusive, Lassa entry inh inconclusive
O=c1c2ccccc2ncn1-c1ccc(Cl)cc1Cl	none (no result: Marburg entry inh, Lassa entry inh)
Cc1ccc(C(=O)NNC(=O)c2ccccc2O)cc1S(=O)(=O)N1CCCCC1	HCV inh 12.6µM (no result: Shiga inhibitor, CHX counter)
COC(=O)c1ccccc1NC(=O)COC(=O)CSc1nnc(N)s1	none (no result: Marburg entry inh, Lassa entry inh)
CC(C)(C)C1CCC(=NNC(=S)Nc2cccnc2)CC1 (stereo not given)	none
COc1ccc(C2C(C#N)=C(N)Oc3c2oc(CO)cc3=O)cc1 (stereo not given)	none (no result: Marburg entry inh, Lassa entry inh)
COc1ccccc1-c1ccc(Nc2cccc(C(C)=O)c2)nn1	Shiga inhibitor 74, CHX counter 37, HCV inh 7.9µM
Cc1ccccc1CNc1ccc(C(CC(N)=O)NC(=O)c2ccccc2)cc1[N+](=O)[O-] (stereo not given)	HCV inh 11.2µM (no result: Marburg entry inh, Lassa entry inh)
COc1ccc(-c2csc(N3C(=O)CNC3=S)n2)cc1	Shiga inhibitor 140, CHX counter 93, Marburg entry inh inconclusive, Lassa entry inh inconclusive
CCOc1ccc(S(=O)(=O)N2CCN(CCNS(=O)(=O)c3ccc(C)cc3)CC2)cc1	none (no result: Shiga inhibitor, CHX counter)
COc1ccc(CCNC(=O)NCc2noc3ccc(C)cc23)c(OC)c1	none (no result: Shiga inhibitor, CHX counter, Marburg entry inh, HCV inh)
O=C(Cn1nnc(-c2ccc(F)cc2)n1)Nc1cccc(S(=O)(=O)N2CCCC2)c1	HCV inh 22µM (no result: Shiga inhibitor, CHX counter, Marburg entry inh, Lassa entry inh)
